ALDH1A1 block = qHTS Assay for Inhibitors of Aldehyde Dehydrogenase 1 (ALDH1A1); Aldehyde dehydrogenase 1A1 (Homo sapiens), P00352; Purified ALDH1A1, NADH fluorescence, propionaldehyde substrate; Potency, µM (titrated, usually from 75.3 µM), for the others: at the highest dose activity, negative = inhibition, usual class: inhibitors; hit rate 7.3% among 220,000; AID 1030, 2008; active means well fitted inhibition curve with a large enough effect, not every such curve was filed as active; inconclusive means small, poorly fitted or top-dose-only effect, or another doubt; inactive means no such curve, though single readings can be large or run the other way;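 further: potency means the concentration at half of the fitted maximal effect; plate controls were no enzyme wells and a reference inhibitor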
HttQ103 aggreg = qHTS Multiplex Assay to Identify Dual Action Probes in a Cell Model of Huntington: Aggregate Formation (GFP); PC12 HttQ103-GFP aggregates, Acumen cytometry, 40 h; Potency, µM (titrated, usually from 46.1 µM), for inactives: at the top dose activity change, negative = inhibition, actives largely listed as inhibitors; hit rate 1.1% among 220,000; AID 1688, 2009; further: potency means the concentration at half of the fitted maximal effect; on the % scale 0 is the no-effect control and ±100 the full control effect; nearly all actives have a fitted effect of over 60% in size
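Inducible Q103 Huntingtin exon 1–GFP PC12 line, 1500 cells/well in phenol red free DMEM with 5% equine and 5% calf serum. Tebufenozide 100 nM induced expression; compounds titrated; aggregates quantified by cytometry.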
IMPase cell inh = qHTS Assay for Identifying the Cell-Membrane Permeable IMPase Inhibitors; inhibition (IP1 accumulation), % at 46.1 µM; Inositol monophosphatase 1 (Rattus norvegicus), P97697; 120,000 tested, under 10 active; CHO-M1 cells, IP1 accumulation, HTRF TR-FRET ratio; AID 901, 2007; active means well fitted curve in the direction sought with a large enough effect in the signal ratio, not every such curve was filed as active; inconclusive means small, poorly fitted or top-dose-only effect, or a change in a side signal; inactive means no such curve, though single readings can be large or run the other way; the % refers to the signal ratio;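 further: cells stimulated with carbachol in lithium chloride buffer; plate controls were DMSO basal wells for no effect and reference inhibitor wells for full effect; higher means more IMPase inhibition seen as more IP1 and lower FRET ratio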
Target sequence (P97697 whole entry, looked up): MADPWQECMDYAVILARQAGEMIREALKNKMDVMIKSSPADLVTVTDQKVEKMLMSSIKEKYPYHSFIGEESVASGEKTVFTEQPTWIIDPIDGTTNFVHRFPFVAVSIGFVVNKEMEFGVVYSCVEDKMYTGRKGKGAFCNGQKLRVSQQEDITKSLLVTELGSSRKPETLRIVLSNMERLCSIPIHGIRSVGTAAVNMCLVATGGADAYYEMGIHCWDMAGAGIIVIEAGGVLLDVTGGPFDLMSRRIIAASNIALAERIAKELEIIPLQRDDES
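Cellular IMPase inhibition is scored as a rise in cytosolic IP1, detected by competitive TR-FRET between d2-labelled IP1 and a europium anti-IP1 antibody. M1-expressing CHO cells were stimulated with carbachol for 30 min at 37C, with lithium (50 mM LiCl) present in the buffer.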
HPGD inh = qHTS Assay for Inhibitors of HPGD (15-Hydroxyprostaglandin Dehydrogenase); 15-hydroxyprostaglandin dehydrogenase [NAD(+)] (Homo sapiens), P15428; purified HPGD, NADH fluorescence kinetic, PGE2 substrate; Potency, µM, for inactives: top-dose activity change, negative = inhibition, hits mostly inhibitors; hit rate 4.3% among 150,000; AID 894, 2007; active means well fitted inhibition curve with a large enough effect, not every such curve was filed as active; inconclusive means small, poorly fitted or top-dose-only effect, or another doubt; inactive means no such curve, though single readings can be large or run the other way; further: potency means the concentration at half of the fitted maximal effect; on the % scale 0 is the no-effect control and ±100 the full control effect
Target sequence (P15428 whole entry, looked up): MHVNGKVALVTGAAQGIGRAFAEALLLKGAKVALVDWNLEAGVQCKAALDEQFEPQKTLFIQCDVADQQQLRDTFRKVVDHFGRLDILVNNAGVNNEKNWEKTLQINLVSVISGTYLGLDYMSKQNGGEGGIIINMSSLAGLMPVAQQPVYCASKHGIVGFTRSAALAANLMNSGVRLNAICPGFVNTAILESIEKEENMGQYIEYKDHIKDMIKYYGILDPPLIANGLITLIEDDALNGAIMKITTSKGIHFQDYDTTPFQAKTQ
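20 nM HPGD preincubated 15 min at room temperature with compound in 50 mM Tris-HCl pH 8, 0.01% Tween 20. Started with 1 mM NAD+ and 30 uM prostaglandin E2; NADH fluorescence (360/450 nm) read 5 times over 30-s intervals, last minus first.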
IMPase Li cell = qHTS Assay for Identifying the Cell-Membrane Permeable IMPase Inhibitors: Potentiation with Lithium; Potency, µM (series often up to 59.4 µM), for the others: at the highest dose activity, negative = IMPase inhibition, actives largely listed as inhibitors; hit rate 0.35% among 210,000; CHO-M1 cells, IP1 TR-FRET (IP-One), carbachol + lithium;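 further: IP1 builds up when IMPase is blocked and the TR-FRET signal falls; potency means the concentration at half of the fitted maximal effect; plate controls were basal vehicle for no effect and high inhibitor control for full effect; nearly all actives have a fitted effect of over 50% in size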
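Test compounds were applied to CHO-M1 cells previously cultured for 16–30 h at 2000 per well. A small lithium amount accompanied them; after 30 min at 37C, IP1 was quantified by TR-FRET.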
HTT ATP protect = qHTS Multiplex Assay to Identify Dual Action Probes in a Cell Model of Huntington: Cytoprotection (ATP); AID 1471, 2008; PC12 HTT-Q103 induced, cytoprotection, ATP luminescence, 40 h; Potency, µM (titrated, usually from 56.4 µM), for inactives: cytoprotection (ATP increase), usual class: activators; hit rate 0.14% among 230,000; further: potency means the concentration at half of the fitted maximal effect; % of control where 0% means no effect; nearly all actives have a fitted effect of over 45% in size
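ATP quantification (ATPlite) reports survival of PC12 cells in which tebufenozide, 100 nM final, switches on Htt exon 1 with 103 glutamines linked to GFP; compounds are titrated.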
Numbers without * were called inactive; [ ] = dose if it differs, or a comment. Only some compounds are listed: those with a hit (about 9.4% of all), similar ones and a draw of the others. Unless noted, the call rests on the fitted dose curve; in most records, active means well fitted curve in the direction sought with a large enough effect; inconclusive means small, poorly fitted or top-dose-only effect, or another doubt; inactive means no such curve, though single readings can be large; an effect the other way counts as inactive or inconclusive.

How did C=CC[C@@](C(C)=O)(C(=O)OC)C(NC(=O)OC(C)(C)C)c1ccccc1 (some centres undefined) do in these assays?
ALDH1A1 block: -1%; HPGD inh: -4%; IMPase Li cell: 10%; HTT ATP protect: -58%

Results for COc1cc(C2c3cc4c(cc3C(OC3OC5COC(C)O[C@@H]5C(O)C3O)C3COC(=O)C23)OCO4)cc(OC)c1O (some centres undefined) ?
ALDH1A1 block: 0%; HPGD inh: -4%; IMPase Li cell: -4%; HTT ATP protect: -155%

What do the screens show for `Cc1cc(C(=O)NCCC2=CCCCC2)ccc1[N+](=O)[O-]`?
ALDH1A1 block: 25µM*; HttQ103 aggreg: -18%[9.22 µM]; IMPase Li cell: 9%; HTT ATP protect: -3%[10 µM]

How did N=C1/C(=C\c2ccc(-c3ccc(C(=O)O)cc3)o2)C(=O)N=C2SC=C(c3ccccc3)N12 do in these assays?
HttQ103 aggreg: -9%[9.22 µM]; HTT ATP protect: -5%[10 µM]

Results for O=C(Nc1ccc(N2CCCC2)cc1)c1ccccc1F ?
ALDH1A1 block: inconclusive; HttQ103 aggreg: -7%; IMPase cell inh: 4; HPGD inh: -9%; IMPase Li cell: 2%; HTT ATP protect: -18%[10 µM]

What do the screens show for `CC(Oc1ccc(Br)cc1)c1nc2c3ccccc3nc(=S)n2[nH]1` (centres undefined)?
ALDH1A1 block: 0%; HttQ103 aggreg: 8.9µM*; IMPase Li cell: 8%; HTT ATP protect: -70%

Results for CC(=O)Nc1ccc(Nc2ccc3nonc3c2[N+](=O)[O-])cc1 ?
ALDH1A1 block: 22µM*; HttQ103 aggreg: 8%; IMPase Li cell: 13%; HTT ATP protect: -15%

How did CCn1c(SCC(=O)N2CCN(c3ccccc3)CC2)nnc1-c1ccncc1 do in these assays?
ALDH1A1 block: 25µM*; HttQ103 aggreg: -33%; IMPase cell inh: 3; HPGD inh: 20µM*; IMPase Li cell: -1%; HTT ATP protect: -12%[10 µM]

How did CC(=N)C1=C(O)CC(C)(C)CC1=O do in these assays?
ALDH1A1 block: inconclusive; HttQ103 aggreg: 1%; IMPase cell inh: 4; HPGD inh: -7%; IMPase Li cell: -9%[38.3 µM]; HTT ATP protect: -16%

Results for Cc1cc(C2=NNC(=NC3CC3)SC2)c(C)n1-c1ccccc1 ?
ALDH1A1 block: 3.5µM*; HttQ103 aggreg: 21%; IMPase cell inh: 3; HPGD inh: -13%; IMPase Li cell: 12%; HTT ATP protect: -43%[10 µM]

Results for CCC#CCOCC(=S)Nc1ccccc1 ?
ALDH1A1 block: 6%; HPGD inh: -15%; IMPase Li cell: -6%; HTT ATP protect: 11%

How did COc1ccc(-c2ccc(=O)n(CC(=O)NC3CCc4ccccc43)n2)cc1OC (centres undefined) do in these assays?
ALDH1A1 block: -2%; HttQ103 aggreg: 3%[9.22 µM]; IMPase Li cell: 4%; HTT ATP protect: 10%[10 µM]

How did CC(C)c1[nH]nc2c1C(c1ccc(OC(=O)c3ccco3)cc1)C(C#N)=C(N)O2 (centres undefined) do in these assays?
ALDH1A1 block: 25µM*; HttQ103 aggreg: 2%; IMPase cell inh: -7; HPGD inh: -19%; IMPase Li cell: 5%; HTT ATP protect: 16%[10 µM]

How did CC(C)(O)C#Cc1ccc(C(=O)N2CCN(c3ccc([N+](=O)[O-])cc3)CC2)cc1 do in these assays?
ALDH1A1 block: 20µM*; HttQ103 aggreg: inconclusive; IMPase Li cell: 16%; HTT ATP protect: -49%

How did CC(C)C(=O)Nc1cccc(C(=O)N2CCCCC2C)c1 (centres undefined) do in these assays?
ALDH1A1 block: 7%; HttQ103 aggreg: 10µM*; IMPase cell inh: -3; HPGD inh: -10%; IMPase Li cell: 16%[38.3 µM]; HTT ATP protect: -5%

Results for O=C(O)Cn1nc(-c2ccccc2)c2ccccc21 ?
HTT ATP protect: 5%

Compound activity as filed in PubChem BioAssay.
